# Active and inactive are the calls of the source. The call rests on the fitted dose curve; in most records, active means well fitted inhibition curve with a large enough effect; inconclusive means small, poorly fitted or top-dose-only effect; inactive means no such curve, though single readings can be large or run the other way.
# Test: qHTS assay for measurement of the activity of small molecule inhibitors on Zika virus induced Caspase-3 activity in human astrocytoma cells (AID 1224859);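 on activity change, negative = inhibition: plate controls were ZIKV-infected untreated cells for no effect and uninfected cells for full effect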
# Conditions: SNB-19 ZIKV-induced caspase-3/7, luminescence, 6 h; series mostly up to 45.7 µM; activity change, negative = inhibition: at the top concentration
# Excerpt: National Center for Advancing Translational Sciences [NCATS]
# Johns Hopkins University School of Medicine
# Increase in the Caspase-3 activity indicates an activation of apoptosis cell death pathway caused by Zika virus infection in certain types of neuronal cells including human neural progenitor cells (hNPCs), astrocytes, and astrocytoma cell line (SNB-19). This cell-based caspase-3 activity assay measures the increased caspase-3 activity in the astrocytoma cell line (SNB-19) after a 6-hour Zika virus infection with a luminescence readout. A decrease in the luminescence signal in this assay by small molecule treatment indicates an inhibitory effect of that small molecule on the Zika virus induced caspase-3 activity that may correlate with its effect on reduction of Zika virus caused cell death.
# The medium for SNB-19 cells is composed of RPMI 1640 (ATCC, Cat.# 30-2001), 10% fetal bovine serum (FBS) (GE healthcare Life Sciences, Cat.# SH30071.03), and 1% Pen/Strep (Gibco, Cat.# 15140-122). A Caspase-Glo 3/7 assay kit (catalog number G8092; Promega, Madison, WI) was used to detect caspase-3 activity induced by Zika virus infection in human cells. The reagent mixture was reconstituted as described in the protocol from the manufacturer. Polystyrene tissue culture treated and PDL coated white plates were obtained from Greiner Bio-One (Monroe, NC). Cells were seeded in 384- or 1536-well assay plates and cultured at 37 C with 5% CO2 for 16 to 20 hours. The typical cell seeding density in the 1536-well plate assay is 250 cells/well in 3ul medium for SNB-19 cells in tissue culture treated plates. Compounds were added to cells and incubated for one hour before addition of ZIKV solution to cells (2 FFU/cell). After incubation at 37 C with 5% CO2 for 6 hours, the reagent mixture of Caspase-Glo 3/7 assay kit was added to each well, followed by incubation at room temperature for 30 minutes. The luminescence intensity of the assay plates was measured using a ViewLux plate reader (PerkinElmer). Data were normalized by using the cell-containing wells without ZIKV as a negative control (0% induction of caspase 3/7 activity) and wells containing ZIKV infected cells (Caspase-3 activity induced) as a positive control (100% induction of caspase 3 activity). The percentage inhibitions of the increased Caspase-3 activity by small molecule inhibitors were then calculated.
# Potency means the concentration at half of the fitted maximal effect.
SMILES,"activity change, negative = inhibition",Potency
CC(C)(F)C[C@H](N[C@@H](c1ccc(-c2ccc(S(C)(=O)=O)cc2)cc1)C(F)(F)F)C(=O)NC1(C#N)CC1,-0.259% (inactive),
C[C@@H]1C[C@H]2[C@@H]3CCC4=CC(=O)C=C[C@]4(C)[C@@]3(F)[C@@H](O)C[C@]2(C)[C@@]1(O)C(=O)CO,-15.1% (inactive),
O=C(NC[C@H](O)CO)c1ccncc1Nc1ccc(I)cc1F,49.4% (inactive),
N[C@@H](CC(=O)N1CCn2c(nnc2C(F)(F)F)C1)Cc1cc(F)c(F)cc1F,15.4% (inactive),
Cc1nn(Cc2ccccc2Cl)c(C)c1CN(C)CC(O)COc1ccc(Cl)cc1 (stereo not given),41.7% (inactive),
Nc1ccn([C@@H]2O[C@H](CO)[C@@H](O)[C@H]2O)c(=O)n1,-8.32% (inactive),
Clc1ccc(C2(c3ccc(-c4cn[nH]c4)cc3)CCNCC2)cc1,4.56% (inactive),
Oc1ccc(C=Cc2cc(O)cc(O)c2)cc1,,6.62 µM (active)
CCN(CCO)CCCOc1ccc2c(Nc3cc(CC(=O)Nc4cccc(F)c4)[nH]n3)ncnc2c1,36% (inactive),
CCCCC[C@H](O)C=C[C@H]1[C@H](O)CC(=O)[C@H]1CC=CCCCC(=O)O,-4.06% (inactive),
CCCCOCCOc1nc(-c2ccc(C(=O)O)c(F)c2)sc1C,6.58% (inactive),
O=C(C=Cc1ccc(O)cc1)c1ccc(O)cc1O,,2.09 µM (active)
CCN1CCC(n2cc(CNc3cc(Cl)c4ncc(C#N)c(Nc5ccc(F)c(Cl)c5)c4c3)nn2)CC1,21.4% (inactive),
CC(C)c1onc(-c2c(Cl)cccc2Cl)c1COc1ccc(C=Cc2cccc(C(=O)O)c2)c(Cl)c1,0% (inactive),
FC(F)(F)c1ccc(C=Cc2nc(COc3ccc(CCCCn4ccnn4)cc3)co2)cc1,22.2% (inactive),
N#Cc1ccc(Oc2ccc3c(c2)COB3O)cc1,11.2% (inactive),
NS(=O)(=O)c1ccc(Nc2nc(OCC3CCCCC3)c3[nH]cnc3n2)cc1,68.3% (inactive),
N#Cc1c(N(CC(=O)O)CC(=O)O)sc(C(=O)O)c1CC(=O)O,11.4% (inactive),
COc1cc2ncn(-c3cc(OCc4ccccc4S(C)(=O)=O)c(C#N)s3)c2cc1OC,-13.3% (inactive),
N#CC(c1ccc(Cl)cc1)c1c(Cl)cc(-n2ncc(=O)[nH]c2=O)cc1Cl (stereo not given),62.8% (inactive),

SMILES,"activity change, negative = inhibition",Potency
CC1=C[C@@H]2[C@@H]([C@@H](O)C[C@@]3(C)[C@H]2C[C@@H](C)[C@]3(O)C(=O)CO)[C@@]2(C)Cc3cnn(-c4ccccc4)c3C=C12,17% (inactive),
C#C[C@]1(O)CC[C@H]2[C@H]3CCc4cc(OC)ccc4[C@H]3CC[C@@]21C,5.69% (inactive),
OC[C@H]1O[C@@H](OCCc2ccc(O)cc2)[C@H](O)[C@@H](O)[C@H]1O,1.04% (inactive),
Cc1cccc2c1CC[C@H](CN1CCC(c3c(Cl)cccc3Cl)CC1)C[C@@H]2O,37.2% (inactive),
CC(=O)OCC(=O)[C@@]1(O)CC[C@H]2[C@@H]3CCC4=CC(=O)C=C[C@]4(C)[C@@H]3[C@@H](O)C[C@@]21C,-10.9% (inactive),
CCC(=O)NCC[C@@H]1CCc2ccc3c(c21)CCO3,16.3% (inactive),
O=C(Nc1ccccc1)Nc1ccc(-c2ccc(C(=O)[C@H]3CCC[C@H]3C(=O)O)cc2)cc1,39% (inactive),
Cc1cnc(Nc2cccc(CN3CCOCC3)c2)nc1Nc1cccc(S(=O)(=O)NC(C)(C)C)c1,27.5% (inactive),
COc1nc(C)cnc1NS(=O)(=O)c1cccnc1-c1ccc(-c2nnco2)cc1,-0.293% (inactive),
NC1(C(=O)N[C@@H](CCO)c2ccc(Cl)cc2)CCN(c2ncnc3[nH]ccc23)CC1,193% (inactive),
CO[C@H]1/C=C\O[C@@]2(C)Oc3c(C)c(O)c4c(O)c(c5c(nc6cc(C)ccn65)c4c3C2=O)NC(=O)C(C)=CC=C[C@H](C)[C@H](O)[C@@H](C)[C@@H](O)[C@@H](C)[C@H](OC(C)=O)[C@H]1C,33.2% (inactive),
COc1c(C)cnc(Cn2cnc3c(Cl)nc(N)nc32)c1C,25.9% (inactive),
CC(C)c1c(C(=O)Nc2ccccc2)c(-c2ccccc2)c(-c2ccc(F)cc2)n1CC[C@H](O)C[C@@H](O)CC(=O)O,15.5% (inactive),
CC(C)(OCc1nn(Cc2ccccc2)c2ccccc12)C(=O)O,0.358% (inactive),
Cc1csc(-c2nnc(Nc3ccc(Oc4ncccc4-c4ccnc(N)n4)cc3)c3ccccc23)c1,63.2% (inactive),
CC1=C(CC(=O)O)c2cc(F)ccc2C1=Cc1ccc(S(C)=O)cc1 (stereo not given),28.3% (inactive),
CN1C(=O)C[C@H](C(=O)N[C@@H](Cc2cnc[nH]2)C(=O)N2CCC[C@@H]2C(N)=O)NC1=O,4.69% (inactive),
Cc1cccc(Nc2nc(N[C@@H]3CCCC[C@H]3N)ncc2C(N)=O)c1,24.7% (inactive),
NC(=O)c1ncn([C@@H]2O[C@H](CO)[C@@H](O)[C@@H]2O)n1,-18.8% (inactive),
NC(=O)c1noc([C@H](CCCC2CCCCC2)CC(=O)NO)n1,-3.51% (inactive),

# — PubChem BioAssay (NCATS)
